Measurements reported in PubChem BioAssay (NCATS).
Activity calls are given as the source filed them. Where a call stands in place of a potency, no number is given. Calls follow the shape of the dose curve; as a rule, active = well fitted inhibition curve with a large enough effect; inconclusive = small, poorly fitted or top-dose-only effect; inactive = flat fitted curve, though single readings scatter.

What follows are compounds tested against Luciferin 4-monooxygenase (Photinus pyralis) (UniProt P08659) (assay: Primary firefly luciferase (FLuc) qHTS assay for identification of artifact compounds. (AID 1845220; also: nearly all actives have a fitted effect of over 60% in size)). Details: purified firefly luciferase, luminescence, 5 min; series mostly up to 54.1 µM.
How it was run: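 FLuc 10 nM; luciferin 10 uM; ATP 10 uM; Tris-acetate pH 7.6, Mg-acetate 10 mM; 15 min RT preincubation; 5 min reaction; luminescence.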

Compound	Potency	outcome
CC(=O)c1c(C)cc(O[C@@H]2O[C@H](CO)[C@@H](O)[C@H](O)[C@H]2O)cc1O	inactive	–
CC(C)CC(=O)OC[C@H]1O[C@@](COC(=O)CC(C)C)(O[C@H]2O[C@H](CO)[C@@H](O)[C@H](O)[C@H]2OC(=O)CC(C)C)[C@@H](OC(=O)CC(C)C)[C@@H]1O	inactive	–
CC1=C2[C@@H]([C@H](C)CC[C@H]2/C=C(\C)C(=O)O)[C@H](O)C1	inactive	–
CN(NC(=O)CC(=O)NN(C)C(=S)c1ccccc1)C(=S)c1ccccc1	inactive	–
COC(=O)C1C(c2ccc(O)cc2)C(C(=O)OC)C1c1ccc(O)cc1 (stereo not given)	inactive	–
O=C(O[C@H]1[C@@H]2C=CO[C@@H](O[C@@H]3O[C@H](CO)[C@@H](O)[C@H](O)[C@H]3O)[C@@H]2[C@@]2(CO)O[C@@H]12)c1ccc(O)cc1	inactive	–
COC1=Cc2c(nc3n(c2=O)C(C)C(=O)NC3(O)C(C)C)OC=C1 (stereo not given)	inactive	–
CNC(=O)COC(=O)NCCC1CCN(c2cccc(C)n2)CC1	inactive	–
C=C1CCC2C(C)(C(=O)O)CC(O)CC2(C)C1CC/C(C)=C/C(=O)O (stereo not given)	inactive	–
O=C(O)C[C@H](O)C[C@H](O)/C=C/c1c(C2CC2)nc2ccccc2c1-c1ccc(F)cc1	inactive	–
NC(=O)c1ccc(OCC2NC(=O)C3CCCN3C2=O)cc1 (stereo not given)	inactive	–
C[C@@H]1O[C@@H](O[C@H]2[C@H](O[C@H]3[C@H](O[C@H]4CC[C@@]5(CO)C(CC[C@]6(C)C5CC=C5C7CC(C)(C)C[C@@H](O)[C@]7(C)CC[C@]56C)C4(C)C)O[C@H](C(=O)O)[C@@H](O)[C@@H]3O)OC[C@@H](O)[C@@H]2O)[C@H](O)[C@H](O)[C@H]1O (stereo not given in full)	–	inactive [at 11.6 µM]
C=CC1C(O[C@@H]2O[C@H](CO)[C@@H](O)[C@H](O)[C@H]2O)OC=C(C(=O)OC)C1Cc1nccc2c1[nH]c1ccccc12 (stereo not given in full)	inactive	–
CC(C)(OC1OC(CO)C(O)C(O)C1O)C1CCC(O)(CO)C2CC(O)C(C)(O)C2C1 (stereo not given)	inactive	–
COc1cc(/C=C/CO)ccc1O[C@@H]1O[C@H](CO)[C@@H](O)[C@H](O)[C@H]1O	inactive	–
C/C(=C/CO)CC[C@@H]1[C@@]2(C)CCC[C@](C)(C(=O)O)C2CC[C@@]1(C)O (stereo not given in full)	inactive	–
CC1=C2C(=O)C=C(CO)[C@@H]2[C@H]2OC(=O)[C@H](C)[C@@H]2[C@@H](O)C1	inactive	–
OC[C@H]1O[C@@H](Oc2cc(O)cc(/C=C/c3ccc(O)cc3)c2)[C@H](O)[C@@H](O)[C@@H]1O	inactive	–
C[C@]1(O)CC[C@@H]2C(C(=O)O)=CO[C@@H](O[C@@H]3O[C@H](COC(=O)c4ccc(O)cc4)[C@@H](O)[C@H](O)[C@H]3O)[C@@H]21	inactive	–
CC(=O)O[C@H]1[C@H](C)[C@@H](O)[C@H]2[C@@H]1C=C(C(=O)O)[C@H]1C[C@@H]3[C@H]([C@H]21)[C@H]1C(=O)O[C@@H]2CC[C@@]3(C)O[C@]1(O)[C@@H]2C	inactive	–

Compound	Potency	outcome
CC1(C)C(=O)N2c3ccccc3[C@]3(CC(n4cnc5ccccc5c4=O)C(=O)O3)[C@H]2N1O (stereo not given in full)	inactive	–
OC[C@H]1O[C@@H](n2cnc3c2NC=NC[C@H]3O)C[C@@H]1O	inactive	–
CC(=O)NC(CCC(=O)O)C(=O)NCCc1ccc(O)cc1 (stereo not given)	inactive	–
C[C@]1(OC(=O)/C=C/c2ccccc2)C[C@H](O)[C@]2(O)C=CO[C@@H](O[C@@H]3O[C@H](CO)[C@@H](O)[C@H](O)[C@H]3O)C12 (stereo not given in full)	inactive	–
C=C1[C@@H]2[C@H]3OC(=O)C(=C)[C@@H]3CC[C@@](C)(O)[C@@H]2C[C@@H]1O[C@@H]1O[C@H](CO)[C@@H](O)[C@H](O)[C@H]1O	inactive	–
C=C1C2=CC(O)C(C)C1(C)CC/C(C)=C/CCC1(C)OC1C2=O (stereo not given)	inactive	–
C=C1CC[C@H]2[C@@H](/C=C(\C)C(=O)[C@@]3(OC(C)=O)C[C@H](C)[C@H](OC(C)=O)[C@@H]3[C@H]1OC(C)=O)C2(C)C	inactive	–
C=C1C(=O)OC2CC(C)=C(C(C)CCCO[C@@H]3O[C@H](CO)[C@@H](O)[C@H](O)[C@H]3O)C(O)C12 (stereo not given in full)	inactive	–
C[C@@H]1C[C@H](O[C@@H]2O[C@H](CO[C@@H]3OC[C@](O)(CO)[C@H]3O)[C@@H](O)[C@H](O)[C@H]2O)CC(C)(C)[C@H]1/C=C/[C@@H](C)O	inactive	–
COc1ccc2c(c1O)OC[C@H]1c3ccc(O)cc3O[C@@H]21	inactive	–
O=c1c2ccccc2nc2n1CCC2O (stereo not given)	inactive	–
CCC(C)C(=O)O[C@@H]1[C@@H](O)[C@@H](O[C@H]2O[C@H](CO)[C@@H](O)[C@H](O)[C@H]2O)O[C@H](CO)[C@H]1O (stereo not given in full)	inactive	–
CC1(C)C(O)CCC2(C)C1C(O)C=C1COC(=O)C12O (stereo not given)	inactive	–
O=C1Nc2ccc(O)cc2O[C@H]1O[C@@H]1O[C@H](CO)[C@@H](O)[C@H](O)[C@H]1O	inactive	–
COc1ccccc1CC(C(=O)O)N(C)C(=O)c1ccccc1 (stereo not given)	inactive	–
CC(/C=C/C1(O)C(C)CC(O)CC1(C)C)OC1OC(CO)C(O)C(O)C1O (stereo not given)	inactive	–
CC(NC(=O)CC(=O)O)c1nc2ccccc2c(=O)[nH]1 (stereo not given)	inactive	–
C=CC(C)(O)CO[C@@H]1O[C@H](CO)[C@@H](O)[C@H](O)[C@H]1O (stereo not given in full)	inactive	–
CNC(=O)c1ccc2cc([C@@]3(O)CCn4cncc43)ccc2c1	inactive	–
CC1(C)CCC[C@@]2(C)[C@H]1[C@H](O)C=C1COC(=O)[C@@]12O	inactive	–
